According to PubChem BioAssay (NCATS):
Results filed as inconclusive are left out. Unmarked numbers belong to inactive results. Calls come from the whole dose curve; as a rule, active = well fitted inhibition curve with a large enough effect; inconclusive = small, poorly fitted or top-dose-only effect; inactive = flat fitted curve, though single readings scatter.

molecular target: Calcium and integrin-binding protein 1 (Homo sapiens) (UniProt Q99828); assay: Primary qHTS for Identification of Calcium Integrin Binding Protein 1 (CIB1) Competitor (AID 1508620); settings: CIB1-GST / FITC-alphaIIb peptide fluorescence polarization; series mostly up to 114 µM; activity change, negative = inhibition: at the top concentration; note: top concentration of the series differs between compounds
Sequence (Q99828 whole entry, looked up): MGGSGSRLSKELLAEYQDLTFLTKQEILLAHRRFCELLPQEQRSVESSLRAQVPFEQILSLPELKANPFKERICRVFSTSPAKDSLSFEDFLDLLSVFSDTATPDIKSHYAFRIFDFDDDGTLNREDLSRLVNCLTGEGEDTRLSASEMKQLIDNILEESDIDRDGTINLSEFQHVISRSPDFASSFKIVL
Outline: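 Fluorescence polarization competition: GST-tagged CIB1 (1 uM final) preincubated with compound 15 min at room temperature, then FITC-labelled alphaIIb peptide (100 nM final) added. After 15 min at room temperature, polarization read at Ex 480/Em 540.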
% is set by controls: 0 for no effect and ±100 for the full control effect.

Structure (SMILES)	activity change, negative = inhibition
COc1ccc(C2Nc3ccccc3C(=O)N2Cc2ccccc2)cc1COc1ccc(C(N)=O)cc1 (configuration not stated)	3.92%
O=C(O)c1sc2c(c1-c1nc3ccccc3s1)CCNC2	-0.636%
CCc1ccc(NC(=O)c2cnn3c(C)cc(-c4ccccc4)nc23)cc1	1.72%
O=c1[nH]c2ccc(S(=O)(=O)N3CCN(S(=O)(=O)c4ccc5c(c4)OCCO5)CC3)cc2[nH]c1=O	1.62%
Cc1cc(N[S+](=O)([O-])c2ccc(NC(=O)Cc3ccc(Cl)nc3)cc2)no1	-12.3%
NC(=O)C1CCN(c2nc(-c3ccc(Br)cc3)cs2)CC1	2.98% [at 384 µM]
Cc1ccc(-n2cnc3cc(C(=O)N4CCCCC4)ccc32)cc1	2.51%
CC(C)c1ccccc1-c1nc(NCc2ccc(-c3cccnc3)cc2)c2cccn2n1	-4.05%
CCOC(=O)c1c(-c2ccccc2)no[n+]1[O-]	1.11%
CCOc1ccc(CCNC(=O)c2cc3sccc3n2Cc2cccc(C)c2)cc1OCC	3.52%
Cc1cc2c(s1)c1cnn(Cc3c(F)cc(F)cc3F)c(=O)c1n2C	2.74%
O=C(O)c1ccc(S(=O)(=O)N[C@H](Cc2ccccc2)C(=O)O)cc1	-2.66%
Cc1ccc(OCCn2c(CCNC(=O)c3cccc(C)c3)nc3ccccc32)cc1	4.84%
COc1cccc(C(=O)Nc2ccc(-c3nc4ccccc4[nH]3)cc2)c1	3.84%
Cc1ccc(OCCn2c(CCNC(=O)/C=C/c3ccccc3Cl)nc3ccccc32)cc1	29.9%
COc1cc(O)c(C(CC(=O)N2CCCC(CN3CCCCC3)C2)c2ccc3c(c2)OCO3)c(OC)c1 (configuration not stated)	3.11% [at 228 µM]
CN(C)c1ccccc1-c1csc(N2CCC(C(N)=O)CC2)n1	-0.412%
